Experimental data taken from paper PMC5540273 (PLoS ONE, 2017).

Assays:
Conditions in all cases: concentration: 1 μM, replicates: in singlicate; n = 1
p38-beta = test system: T1, p38-beta
T1 construct: gene MAPK11

p38-delta = test system: p38-delta
p38-gamma = test system: T2, p38-gamma
T2 construct: gene MAPK12
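Note: KINOMEscan kinase panel screen.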

SMILES	%Inh (p38-beta)	%Inh (p38-delta)	%Inh (p38-gamma)
Nc1nc(-c2cccnc2)c(-c2ccnc3ccccc23)s1 [GW684083]	0%	27%	0%
COC(=O)c1cccc(NC(=O)NCCNc2ccnc(Nc3ccc(F)cc3)n2)c1 [GSK1379883]	0%	40%	0%
COc1ccc(NC(=O)Nc2ccc(C)c(-c3ccc(C(=O)Nc4ccncc4)cc3)c2)cc1 [GSK1398475]	0%	37%	0%
CC(C)(C)OC(=O)NC1CCCN(c2cc(-c3ccc4c(N)n[nH]c4c3)nc(N)n2)C1 (centres unmarked) [GSK2286096]	0%	47%	0%
Cl.Fc1ccccc1COc1ccc(Nc2ncnc3ccc(-c4nnc(C(F)(F)F)o4)cc23)cc1Cl [GW424170]	0%	29%	17%
Fc1ccc(-c2ncn(CCCNCc3ccccc3)c2-c2ccncc2)cc1	4%	1%	24%
COc1ccc(Nc2nccc(N3CCC(NC(=O)c4cccc(NC(C)=O)c4)C3)n2)cc1 (centres unmarked) [GSK1379732]	0%	22%	7%
Cn1cc(-c2ccc3c(c2)CCN3C(=O)Cc2cccc(C(F)(F)F)c2)c2c(N)ncnc21 [GSK2606414]	0%	20%	2%
CN1c2ccc(-c3ccc(C(=O)NCCO)cc3)cc2-c2[nH]ncc2S1(=O)=O	4%	9%	10%
CNc1nccc(-c2c(-c3ccc(F)cc3)ncn2C2CCN(C)CC2)n1 [SB-222903]	13%	9%	0%
Nc1nc(-c2ccc3c(N)n[nH]c3c2)cc(N2CCCCC2)n1 [GSK2228768]	0%	19%	0%
Cn1ccc2ncnc(Nc3ccc(Oc4cccc(Cl)c4)c(Cl)c3)c21	22%	40%	8%
Cl.O=S(=O)(c1cccc(F)c1)c1ccc(Nc2ncnc3cc(Br)sc23)cc1Cl [GSK306886]	0%	26%	8%
CSc1nn2c(=O)cc(N3CCOCC3)nc2n1Cc1cccc(Cl)c1Cl [GSK2347225]	0%	59%	16%
Cc1cccc(-c2nc(Nc3ccc4[nH]nnc4c3)c3ccccc3n2)n1 [GW867587]	0%	0%	0%
COc1ccc(NC(=O)c2ccc(-c3cc(-c4nnc(C)o4)ccc3C)cc2)cc1 [GW595885]	33%	17%	0%
Fc1ccc(Nc2nccc(-c3c(-c4ccc(Cl)cc4)nn4ncccc34)n2)cc1F [GW829058]	19%	4%	37%

SMILES	%Inh (p38-beta)	%Inh (p38-delta)	%Inh (p38-gamma)
CSc1ccc(NC2=C(c3ccccc3Cl)C(=O)NC2=O)cc1 [SB-342411]	0%	0%	35%
Oc1ccc2ncnc(Nc3ccc(OCc4ccccc4)cc3)c2c1 [GI262866]	0%	36%	0%
Fc1cccc(COc2ccc(Nc3ncnc4sc(-c5ccc[nH]5)cc34)cc2Cl)c1 [GW707818]	4%	46%	7%
c1ccc(-c2ccc3c(-c4ccnc(Nc5ccc6c(c5)OCCO6)n4)cnn3n2)cc1 [GW818941]	0%	26%	0%
O=C(Nc1n[nH]c2nc(-c3ccco3)c(Br)cc12)c1ccc(CN2CCCC2)cc1.O=C(O)[C@H](O)[C@@H](O)C(=O)O [SB-742352]	0%	0%	10%
CN1CCC(n2cnc(-c3ccc(F)cc3)c2-c2ccnc(NC3CCNCC3)n2)CC1 [SB-229482]	23%	38%	38%
CCCc1ccc(S(=O)(=O)NC2CCN(c3ccnc(Nc4ccc(OC)cc4)n3)C2)cc1 (centres unmarked) [GSK1379737]	0%	26%	31%
Cl.Cl.c1ccc(-c2cc3ccncc3cc2OC2CCNCC2)cc1 [GSK1122999]	0%	44%	40%
CCC(CC)(CC)n1cnc2c(N)ncnc21 [SKF-97620]	8%	0%	1%
Fc1cccc(COc2ccc(Nc3ncnc4nn5ccccc5c34)cc2Cl)c1 [GW689066]	0%	25%	0%
CCc1nc(-c2cccc(C)c2)c(-c2ccnc(NC(=O)c3ccccc3)c2)s1	68%	–	32%
Cc1ccc(O)cc1Nc1cc(C(F)(F)F)nc2ccc(-c3ccncc3)cc12 [GW630823]	0%	7%	31%
Cc1cc(N2CCC(NS(=O)(=O)c3ccc(F)cc3)CC2)nc(Nc2cccc(C#N)c2)n1.O=C(O)C(F)(F)F [GSK1653537]	0%	8%	0%
Nc1n[nH]c2nnc(-c3ccccc3)cc12 [SB-517389]	0%	39%	0%
COC(=O)c1c(-c2ccccc2)c2cc(Cl)ccc2c(=O)n1Cc1ccc(S(C)(=O)=O)cc1	0%	21%	23%
Cl.c1ccc(Cn2ccc3cc(Nc4ncnc5ccccc45)ccc32)cc1 [GW275568]	0%	30%	8%
FC(F)(F)c1cc(Nc2nccc(-c3c(-c4ccc(Cl)cc4)nn4ncccc34)n2)ccc1Cl [GW829351]	0%	0%	0%
